# The panel holds about 83,000 compounds, 20% with a hit somewhere; the sample as a whole holds those more often.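 Values shown are percent growth following 48 h exposure of cells in 96-well plates to a single concentration of compound; below 10 was considered active.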 A number with no mark means an inactive call. Active and inactive are the calls of the source.
# Legend:
# Test in all cases: NCI-60 one-dose screen, 48 h (100 = growth as untreated, 0 = no growth, -100 = all killed)
# Conditions in all cases: 10 µM unless noted
# HCT-15 colon = test system: HCT-15 colon
# HT29 colon = test system: HT29 colon
# SNB-75 CNS = test system: SNB-75 CNS
# SNB-19 CNS = test system: SNB-19 CNS
# U251 CNS = test system: U251 CNS
# PC-3 prostate = test system: PC-3 prostate
# SK-MEL-5 melanoma = test system: SK-MEL-5 melanoma
# LOX IMVI melanoma = test system: LOX IMVI melanoma
# SK-MEL-28 melanoma = test system: SK-MEL-28 melanoma
# UACC-62 melanoma = test system: UACC-62 melanoma
Structure (SMILES),growth (HCT-15 colon),growth (HT29 colon),growth (SNB-75 CNS),growth (SNB-19 CNS),growth (U251 CNS),growth (PC-3 prostate),growth (SK-MEL-5 melanoma),growth (LOX IMVI melanoma),growth (SK-MEL-28 melanoma),growth (UACC-62 melanoma)
O=C(OCC1CC2(Cl)C(Cl)=C(Cl)C1(Cl)C2(Cl)Cl)C1C(C(=O)OCC2CC3(Cl)C(Cl)=C(Cl)C2(Cl)C3(Cl)Cl)C2(Cl)C(Cl)=C(Cl)C1(Cl)C2(Cl)Cl (centres undefined),99.9%,99.6%,97.8%,106%,99.2%,105%,104%,122%,112%,–
C#CCCCCCCC[C@@H]1OC(=O)[C@H]([C@@H](C)CC)NC(=O)[C@H]([C@@H](C)CC)NC(=O)CC(=O)[C@@H]1C,98.2%,115%,76.1%,97.7%,103%,85.9%,101%,–,108%,–
[N-]=[N+]=Nc1ncc(-c2ccc(C(F)(F)F)cc2)c(NC2CCCCCC2)n1,25.9% [100 µM],31.4% [100 µM],49.6% [100 µM],40.9% [100 µM],30.3% [100 µM],-8.57% [100 µM] (active),26.5% [100 µM],39.9% [100 µM],68.2% [100 µM],–
COC1=C(OC)C(=O)c2ccccc2C1=O,101%,107%,72.7%,102%,89.9%,82.3%,13.6%,63.4%,101%,–
OC(c1ccccc1)(c1ccccc1)C(F)(F)F,107%,103%,111%,113%,109%,88.4%,109%,105%,117%,–
COCC(=O)NNc1[nH]c(-c2ccc(OC)cc2)cc1C#N,107%,110%,120%,114%,103%,97%,117%,110%,120%,–
O=Nc1ccc(O)c2ccccc12,23.6%,1.37% (active),-64.5% (active),57.8%,-14% (active),-10.5% (active),–,-1.33% (active),13.3%,15.8%
Nc1cc(N)c2nc(NCCc3ccc(Cl)c(Cl)c3)cnc2c1,90%,41.7%,57.9%,66%,7.5% (active),43.9%,37.2%,39.7%,104%,–
O=C1/C(=N\c2cc(=O)[nH]n2S(=O)(=O)c2ccccc2)Nc2ccccc21,100%,109%,81.2%,99.8%,105%,87%,98.6%,92.4%,116%,–
O=C(Nn1cnc2ccccc21)N1CCCC1,112%,109%,107%,110%,99.8%,106%,113%,–,116%,–
CCC(CCCN1C(=O)c2ccccc2C1=O)Nc1cc(OC)cc2cccnc12 (centres undefined),92.4%,105%,93%,106%,101%,86.9%,89.9%,93.5%,111%,–
CCOC(=O)CSSCC(=O)OCC,102%,112%,94.4%,108%,98.4%,100%,–,111%,107%,98.4%
CC1=C[C@@H]2c3c(c(O)c(O)c4oc5cc(O)cc(O)c5c(=O)c34)[C@@H](c3cc(O)c(O)c4oc5cc(O)cc(O)c5c(=O)c34)[C@@H]2C(C)(C)C1,25.4%,-19.6% (active),16.7%,7.8% (active),-8.73% (active),2.82% (active),–,-98.2% (active),-1.44% (active),-61.5% (active)
COC(=O)c1ccc2[nH]c(O)c(C(=Nc3ccc(N(C)C(=O)CN4CCN(C)CC4)cc3)c3cccc(OC)c3)c2c1,7.72% (active),-2.16% (active),-2.49% (active),12.7%,11.7%,20.3%,–,8.47% (active),19.5%,36.6%
COc1cc2cc3cc4cc(OC)c(OC)cc4c(C)[n+]3cc2cc1OC (tested in a mixture with another compound),91.8%,79.2%,73.1%,96.2%,76.9%,67.8%,–,84.4%,116%,84.3%
CCOC(=O)CNS(=O)(=O)CC(=O)c1ccccc1,110%,80.1%,69.4%,94.3%,96.7%,92%,–,104%,127%,95.3%
COC(=O)c1ccc2[nH]c(O)c(C(=Nc3ccc(N(C)C(=O)CN4CCN(C)CC4)cc3)c3ccc(C)cc3)c2c1,-38.5% (active),-23.3% (active),-26.8% (active),-10.6% (active),-77.2% (active),-16% (active),–,4.3% (active),-8.16% (active),-19% (active)
COc1ccc(-c2nc(SCC(C)C)nc(Nc3ccc([N+](=O)[O-])cc3)c2C#N)cc1,101%,97.1%,88.1%,88.4%,80.9%,92.6%,96.3%,91.7%,107%,–
Oc1ccccc1/C=N/N=C\c1ccccc1Cl,95.5%,97.5%,86.7%,91.5%,93.4%,88.1%,–,86.2%,105%,92.1%
Nc1cc(N)c2nc(-c3ccccc3)c(NCCc3ccc(Cl)c(Cl)c3)nc2c1,-87.7% (active),-36.3% (active),-33.7% (active),-69.4% (active),-100% (active),-90.5% (active),-99.1% (active),-91.5% (active),-79.3% (active),–
C/C(=N\Nc1ccc(Cl)cn1)c1ccccn1,15.5%,16.7%,31.5%,21.5%,7.65% (active),20.9%,-61.9% (active),1.48% (active),13.5%,–
COc1cc2c(c(OC)c1OC)C(=O)CC(c1cccc(C(=O)Nc3cccc(Br)c3)c1)O2 (centres undefined),72.1%,82.3%,75.4%,76.4%,81.8%,59.1%,72.9%,90%,91.9%,–
O=C(N/N=C/c1coc2ccccc2c1=O)c1cc2oc(-c3ccccc3)cc2[nH]1,100%,107%,83.8%,92.9%,97.9%,72.1%,–,98.4%,91.9%,94.6%
Cc1nc2ccccc2c(=O)n1-c1cccc(OCc2cn(-c3cccc(O)c3)nn2)c1,107%,96.8%,88.4%,91.2%,98.2%,87.6%,–,94.6%,103%,81.1%
COc1ccc(CN2C(=O)/C(=C\C(=O)c3ccc(OCCN4CCCC4)cc3)c3ccccc32)cc1,37.3%,9.12% (active),73.2%,97.1%,87.3%,84%,92.7%,31.7%,103%,–
CCCOC(=O)c1c(C)n(C)c2scc[n+]12,85.2%,79%,80.1%,88%,55.9%,75.6%,–,82%,91.5%,84%
c1ccc(Nc2ncc3c(n2)-c2cccn2CC3)cc1,32.9%,114%,83.3%,103%,93.7%,81.3%,67%,92.4%,107%,–
COc1cc(NC(=O)CSc2nc3ccc(Cl)cc3c(=O)n2-c2ccc(F)cc2)cc(OC)c1OC,84.5%,97.9%,72.6%,82.2%,82.1%,73%,73.9%,–,95.4%,–
